p53null 32C kill – kills p53 null cells at the permissive temperature. H1299-neo p53 null cells, ATP luminescence, 24 h, 32C. Potency, µM (highest dose often 46.1 µM), usual class: cytotoxic. hit rate 0.62% among 55,000; also: nearly all actives have a fitted effect of over 55% in size
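Cells lacking p53 (H1299-neo) are plated at 600 per well and allowed to settle overnight at 37C. Test compounds (up to 46 uM) are added and held 24 hours at 32C, then ATP is quantified by luminescence.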
FH mod – Identification of activators of human fumarate hydratase by quantitative high-throughput screening. FH coupled MDH/diaphorase resazurin fluorescence, 15 min. Potency, µM (top dose mostly 79.9 µM), usual class: inhibitors. hit rate 0.22% among 54,000. AID 1347055, 2019; also: the screen sought activators but most active calls are inhibition curves; nearly all actives have a fitted effect of over 45% in size
p53null 39C kill – selectivity test: cytotoxicity in p53 null cells, nonpermissive temperature. H1299 p53-null (neo) cells, 39C, ATPlite viability, 24 h. Potency, µM (highest dose often 46.1 µM), usual class: cytotoxic. hit rate 0.97% among 55,000. AID 904; also: nearly all actives have a fitted effect of over 50% in size
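Following overnight plating at 37C (600 cells/well), H1299-neo or H1299-p53A138V cells are dosed up to 46 uM. Incubation lasts 24 hr at 39C before ATP detection.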
NTMT1 inh – NTMT1 methyltransferase inhibition. Q9BV86. NTMT1 MTase-Glo SAH luminescence, purified enzyme. Potency, µM (top dose mostly 114 µM), actives largely listed as inhibitors. hit rate 2.5% among 59,000; also: nearly all actives have a fitted effect of over 65% in size
GALC G270D act – galactocerebrosidase G270D activity enhancement, cell-based; P54803; 145M-Twi-hGALC-G270D cells (Twitcher mouse brain line with human GALC G270D), HMU-beta-Gal fluorescence, 48 h; Potency, µM (doses to about 57.5 µM), hits mostly activators; hit rate 0.1% among 45,000; also: nearly all actives have a fitted effect of over 65% in size
Target sequence (P54803 whole entry G286D): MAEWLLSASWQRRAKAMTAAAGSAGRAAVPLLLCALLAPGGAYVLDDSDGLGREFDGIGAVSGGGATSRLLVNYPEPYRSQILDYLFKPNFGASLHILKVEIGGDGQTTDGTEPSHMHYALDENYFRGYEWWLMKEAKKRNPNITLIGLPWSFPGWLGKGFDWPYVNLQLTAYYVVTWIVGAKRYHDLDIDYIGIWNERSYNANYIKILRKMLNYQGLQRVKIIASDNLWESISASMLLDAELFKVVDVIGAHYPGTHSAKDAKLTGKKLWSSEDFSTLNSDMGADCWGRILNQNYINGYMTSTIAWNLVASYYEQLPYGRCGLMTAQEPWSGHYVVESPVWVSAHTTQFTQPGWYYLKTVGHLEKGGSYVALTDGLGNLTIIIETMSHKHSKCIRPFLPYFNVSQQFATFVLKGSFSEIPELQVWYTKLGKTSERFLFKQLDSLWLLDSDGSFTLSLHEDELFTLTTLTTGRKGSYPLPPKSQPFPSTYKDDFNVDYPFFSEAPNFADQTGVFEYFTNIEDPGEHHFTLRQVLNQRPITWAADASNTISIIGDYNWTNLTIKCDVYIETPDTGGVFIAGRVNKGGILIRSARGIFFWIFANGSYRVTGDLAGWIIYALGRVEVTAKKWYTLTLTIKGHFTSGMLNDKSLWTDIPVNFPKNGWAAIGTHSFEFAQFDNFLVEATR
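Mutant human GALC (G270D), stably expressed in a Twitcher mouse brain cell line lacking endogenous GALC, is measured in live-treated cells via 6-hexadecanoylamino-4-methylumbelliferyl-β-galactoside hydrolysis (0.1 mM final, pH 5.2) with fluorescent detection.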
Large screens that a line does not name were inactive; ! = not active in a repeat. The sample as a whole holds a higher share of hits than the screen did. Calls follow the shape of the dose curve; as a rule, active = well fitted curve in the direction sought with a large enough effect; inconclusive = small, poorly fitted or top-dose-only effect, or another doubt; inactive = no such curve, though single readings can be large; an effect the other way counts as inactive or inconclusive.

CC[C@@H]1[C@H](F)C(=O)N[C@@H]1COc1nccc2cc(C(N)=O)c(OC)cc12	none (no result: p53null 32C kill, FH mod, p53null 39C kill, GALC G270D act)
COc1ccc(N2C[C@]34C=C[C@H](O3)C(C(=O)O)C4C2=O)cc1 (some centres not stated)	none (no result: p53null 32C kill, FH mod, p53null 39C kill, GALC G270D act)
Cc1ccc(C(=O)Nc2nc3n(n2)C(c2ccc(F)cc2)C=C(c2ccccc2)N3)cc1 (configuration not stated)	none
COC(=O)c1ccc(C2C=C(c3ccc(Cl)cc3)Nc3nc4ccccc4n32)cc1 (configuration not stated)	p53null 32C kill 10µM, p53null 39C kill 10µM
C#CCn1c(/C=C/c2ccc(Cl)cc2)nc2ccccc21	p53null 32C kill 3.2µM, p53null 39C kill 4µM, NTMT1 inh inconclusive
CCc1ccc(C2CC(=O)Nc3cc4c(cc32)OCO4)cc1 (configuration not stated)	NTMT1 inh 89µM
Cc1cc(S(=O)(=O)Nc2ccc3oc4c(c3c2)CCCC4)ccc1Cl	p53null 32C kill inconclusive, FH mod inconclusive, p53null 39C kill 17.8µM
COc1cccc(CNC(=O)Nc2cn(CC(C)C)c(=O)c3ccccc23)c1	FH mod inconclusive
Cc1ccc(S(=O)(=O)Nc2cccc(-c3ccc(N4CCCCC4)nn3)c2)s1	p53null 32C kill 13µM, FH mod inconclusive, p53null 39C kill 13µM
CC(C)(C)c1ccc(-c2nc(SCC(=O)Nc3ccc(Cl)cc3)[nH]c(=O)c2C#N)cc1	FH mod inconclusive, NTMT1 inh 20µM
CCc1ccc(S(=O)(=O)Nc2cccc(-c3ccc(N4CCCCC4)nn3)c2)s1	p53null 32C kill 16µM, p53null 39C kill 13µM (no result: FH mod, NTMT1 inh, GALC G270D act)
CN(C)c1ccc(O)c2c1C[C@H]1C[C@H]3[C@H](N(C)C)C(=O)C(C(N)=O)=C(O)[C@@]3(O)C(=O)C1=C2O	NTMT1 inh 79µM! (no result: p53null 32C kill, p53null 39C kill)
Fc1ccc(-c2nc(C3CCNCC3)sc2-c2ccnc(NC3CC3)n2)cc1	none (no result: p53null 32C kill, p53null 39C kill, GALC G270D act)
COc1ccc(NC(=O)CSc2nnc(NC(=O)NC3CCCCC3)s2)cc1OC	p53null 32C kill 13µM, p53null 39C kill 11µM
CCc1nc2ccccc2n1CCCCOc1ccc(Cl)cc1	FH mod inconclusive, p53null 39C kill inconclusive
CCCCCN1C(C(=O)c2ccccc2)=C(OC(=O)CC)c2ccccc2S1(=O)=O	p53null 32C kill inconclusive, FH mod inconclusive, p53null 39C kill inconclusive
CCOC(=O)C1CCN(C(=O)CNC(=O)Nc2ccccc2Cl)CC1	none (no result: p53null 32C kill, FH mod, p53null 39C kill, GALC G270D act)
O=C(Nc1ncc([N+](=O)[O-])s1)c1cccs1	NTMT1 inh 40µM (no result: p53null 32C kill, p53null 39C kill)
O=C(Nc1cnn2ccc(N3CCC[C@@H]3c3cc(F)ccc3F)nc12)N1CC[C@H](O)C1	none (no result: p53null 32C kill, FH mod, p53null 39C kill, GALC G270D act)
N#Cc1cnc2cnc(NCc3cccnc3)cc2c1Nc1ccc(F)c(Cl)c1	NTMT1 inh inconclusive (no result: p53null 32C kill, p53null 39C kill, GALC G270D act)
CCC(C)Cn1c(/C=C/c2ccccc2)nc2ccccc21 (configuration not stated)	p53null 32C kill inconclusive, p53null 39C kill 10µM
C[n+]1ccc(-c2c3nc(c(-c4cc[n+](C)cc4)c4ccc([nH]4)c(-c4cc[n+](C)cc4)c4nc(c(-c5cc[n+](C)cc5)c5ccc2[nH]5)C=C4)C=C3)cc1	NTMT1 inh 14µM (no result: p53null 32C kill, p53null 39C kill, GALC G270D act)
c1ccc(C(OC2CCN(CCCc3nn[nH]n3)CC2)c2ccccc2)cc1	none (no result: p53null 32C kill, p53null 39C kill, GALC G270D act)
CC(C)CCn1c(/C=C/c2ccccc2)nc2ccccc21	p53null 32C kill inconclusive, FH mod inconclusive, p53null 39C kill inconclusive
COc1ccc2nc(NCCCO)[nH]c2c1	none (no result: FH mod, NTMT1 inh, GALC G270D act)
Cc1ccc(-c2nn(CC(=O)N(C)C(C)c3ccco3)c(=O)cc2C)cc1 (configuration not stated)	none (no result: p53null 32C kill, FH mod, p53null 39C kill, GALC G270D act)
CCc1nn(CC(=O)NCc2ccccc2)c(=O)c2cccn12	p53null 39C kill 25µM
CC(=O)N[C@@H](CC(=O)O)C(=O)N[C@@H](CCC(=O)O)C(=O)N[C@H](C(=O)N[C@@H](CC(=O)O)C(=O)Nc1ccc2c(C)cc(=O)oc2c1)C(C)C	FH mod 20µM (no result: p53null 32C kill, p53null 39C kill, GALC G270D act)
Nc1cccc(CNC(=O)c2ccc(Oc3ccc(OCc4cccc(F)c4)cc3)nc2)c1	NTMT1 inh inconclusive (no result: p53null 32C kill, p53null 39C kill, GALC G270D act)
Cc1ccc(CNC(=O)Cn2nc(C)n3cccc3c2=O)cc1	none
